# Source: PubChem BioAssay
# Activity calls are given as the source filed them.
# How the values were obtained:
# [1] = optical density shifts of acrAB sulA E. coli – strain DRC41, OD650, 48 h, E. coli filamentation inducer project, primary screen (AID 1152); settings: higher = more signal, called active from +8 up or from −8 down;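 also: E. coli MC1000 strain DRC41 lacking acrAB efflux pump and sulA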
# [2] = probe aLefty1 binding on compound microarray – biochemical, small-molecule microarray, 635/667 nm fluorescence, primary screen (AID 1153); settings: higher = more signal;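 also: score merges spot fluorescence with signal-to-noise ratio from the scanned slide images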
# [3] = plasmodial surface anion channel blockers, osmotic lysis – cell-based, P. falciparum Indochina, OD700, 1 h, primary screen (AID 1154); settings: P. falciparum Indochina infected RBC osmotic lysis, higher = more signal, called active from +8 up or from −8 down
# [4] = plasmodial surface anion channel blockers, osmotic lysis – cell-based, P. falciparum Indochina, OD700, 2 h, primary screen (AID 1155);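 also: lysis reports solute entry through the parasite surface anion channel PSAC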; settings: P. falciparum Indochina infected erythrocytes, higher = more signal, called active from +8 up or from −8 down
# [5] = changes in parasitized red cell lysis, either direction – P. falciparum Indochina, OD700, 3 h, PSAC antagonist project, primary screen (AID 1156); settings: P. falciparum-infected erythrocytes, osmotic lysis, higher = more signal, called active from +8 up or from −8 down
# [6] = plasmodial surface anion channel blockers, osmotic lysis – cell-based, P. falciparum Indochina, OD700, 18 h, primary screen (AID 1157); settings: P. falciparum Indochina infected erythrocytes, osmotic lysis OD700, 18 h; higher = more signal, called active from +8 up or from −8 down
# [7] = S6 kinase pathway phospho-S6 level changes – cell-based, A549, cytoblot, luminescence, serum-stimulated, primary screen (AID 1158); settings: 5 h, higher = more signal;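 also: serum-stimulated A549 lung adenocarcinoma cells; signal is phosphorylated S6 detected by cytoblot immunostaining with HRP secondary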
# [8] = biological target: NADPH oxidase 2 (Homo sapiens) (UniProt P04839); assay: compounds shifting NOX2 Amplex Red fluorescence – cell-based, HEK293-NOX2, PMA-stimulated, NOX inhibitor project, primary screen (AID 1159); settings: 45 min, higher = more signal, called active from +8 up or from −8 down; also: test concentration not given here
# [9] = biological target: NADPH oxidase 4 (Homo sapiens) (UniProt Q9NPH5); assay: compounds shifting NOX4 Amplex Red fluorescence – cell-based, HEK293-NOX4, tetracycline-induced, NOX inhibitor project, primary screen (AID 1160); settings: HEK293-NOX4, Amplex Red H2O2 fluorescence, 45 min; higher = more signal, called active from +8 up or from −8 down
# [10] = biological target: NADPH oxidase 5 (Homo sapiens) (UniProt Q96PH1); assay: compounds shifting NOX5 Amplex Red fluorescence – cell-based, HEK293-NOX5, NOX inhibitor project, primary screen (AID 1161); settings: HEK293-NOX5, ionomycin, 45 min, higher = more signal
# [11] = compound effects on lung adenocarcinoma cell viability – A549, calcein-AM fluorescence, 48 h, basal, profiling panel (AID 1162); settings: higher = more signal; also: test concentration not given here
# [12] = compound effects on differentiated 3T3-L1 adipocyte viability – cell-based, 3T3-L1 adipocytes, calcein-AM fluorescence, 48 h, basal, profiling panel (AID 1163); settings: 3T3-L1 adipocytes viability, higher = more signal; also: test concentration not given here
# [13] = compound effects on hepatocellular carcinoma cell viability – HepG2, calcein-AM fluorescence, 48 h, basal, profiling panel (AID 1164); settings: higher = more signal; also: test concentration not given here
# [14] = compound effects on multiple myeloma cell viability – MM1S, calcein-AM fluorescence, 48 h, basal, profiling panel (AID 1165); settings: higher = more signal;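 also: viability of MM1S multiple myeloma cells under basal unstimulated conditions; test concentration not given here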
# [15] = calcein-AM signal in unstimulated myeloma cells – cell-based, calcein-AM fluorescence, 48 h, PK04 Diversity Set, profiling panel (AID 1166); settings: RPMI8226 myeloma viability, higher = more signal;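 also: cells grown under basal conditions without added stimulus; test concentration not given here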
# [16] = JC-1 mitochondrial signal, unstimulated HepG2 cells – cell-based, JC-1 fluorescence, 24 h, 100 nL compound, profiling panel (AID 1167); settings: HepG2 mitochondrial potential, higher = more signal; also: test concentration not given here
# [17] = JC-1 mitochondrial signal, unstimulated adipocytes – cell-based, JC-1 fluorescence, 3T3-L1 adipocytes, 24 h, 100 nL compound, profiling panel (AID 1168); settings: JC-1 mitochondrial fluorescence, higher = more signal, called active from +8 up or from −8 down; also: test concentration not given here
# [18] = JC-1 mitochondrial signal, unstimulated myeloma cells – cell-based, JC-1 fluorescence, RPMI8226, 24 h, 100 nL compound, profiling panel (AID 1169); settings: JC-1 mitochondrial potential fluorescence, higher = more signal; also: test concentration not given here
# [19] = JC-1 mitochondrial signal, unstimulated MM1S myeloma – cell-based, JC-1 fluorescence, 24 h, 100 nL compound, profiling panel (AID 1170); settings: MM1S mitochondrial potential, higher = more signal; also: test concentration not given here
# [20] = resazurin metabolic signal in A549 cells – cell-based, resazurin fluorescence, 24 h, PK04 Diversity Set, profiling panel (AID 1171); settings: A549 viability, higher = more signal, called active from +8 up or from −8 down; also: test concentration not given here
# NADPH oxidase 2 (Homo sapiens), sequence (P04839 whole entry, looked up): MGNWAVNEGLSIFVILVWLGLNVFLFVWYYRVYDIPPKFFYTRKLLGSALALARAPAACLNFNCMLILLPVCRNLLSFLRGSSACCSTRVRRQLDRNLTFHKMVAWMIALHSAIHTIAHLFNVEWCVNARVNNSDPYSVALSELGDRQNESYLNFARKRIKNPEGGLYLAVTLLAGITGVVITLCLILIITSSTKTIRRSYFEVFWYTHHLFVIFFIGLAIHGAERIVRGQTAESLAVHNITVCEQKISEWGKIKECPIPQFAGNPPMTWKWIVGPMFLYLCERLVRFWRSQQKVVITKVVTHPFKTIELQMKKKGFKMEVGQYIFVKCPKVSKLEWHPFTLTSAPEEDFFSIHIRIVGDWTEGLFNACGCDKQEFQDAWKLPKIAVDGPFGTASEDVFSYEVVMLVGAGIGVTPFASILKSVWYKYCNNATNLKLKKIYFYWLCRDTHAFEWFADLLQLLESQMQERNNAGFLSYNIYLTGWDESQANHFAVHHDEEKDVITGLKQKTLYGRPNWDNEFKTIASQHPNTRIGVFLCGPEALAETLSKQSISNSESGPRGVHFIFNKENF
# NADPH oxidase 5 (Homo sapiens), sequence (Q96PH1 whole entry, looked up): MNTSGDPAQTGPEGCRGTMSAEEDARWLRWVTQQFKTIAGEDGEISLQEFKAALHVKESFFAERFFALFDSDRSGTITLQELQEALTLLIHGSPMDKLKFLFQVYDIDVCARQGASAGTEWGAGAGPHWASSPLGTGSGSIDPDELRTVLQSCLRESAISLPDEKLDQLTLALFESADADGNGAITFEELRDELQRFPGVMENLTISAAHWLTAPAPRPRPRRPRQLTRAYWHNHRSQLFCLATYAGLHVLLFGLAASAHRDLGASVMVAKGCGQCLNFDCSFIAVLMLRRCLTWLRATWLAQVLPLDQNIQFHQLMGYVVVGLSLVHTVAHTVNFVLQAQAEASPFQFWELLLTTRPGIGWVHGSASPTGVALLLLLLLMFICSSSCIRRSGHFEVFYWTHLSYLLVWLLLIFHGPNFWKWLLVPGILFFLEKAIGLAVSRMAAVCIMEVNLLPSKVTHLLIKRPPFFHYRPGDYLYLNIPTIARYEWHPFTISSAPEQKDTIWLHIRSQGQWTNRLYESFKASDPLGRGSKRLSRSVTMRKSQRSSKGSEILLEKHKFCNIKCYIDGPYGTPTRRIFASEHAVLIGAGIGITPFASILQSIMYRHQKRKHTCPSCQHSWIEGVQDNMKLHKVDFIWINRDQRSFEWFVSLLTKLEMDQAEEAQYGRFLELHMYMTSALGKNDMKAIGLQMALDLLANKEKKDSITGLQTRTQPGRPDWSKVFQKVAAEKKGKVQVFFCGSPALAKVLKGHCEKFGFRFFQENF
# NADPH oxidase 4 (Homo sapiens), sequence (Q9NPH5 whole entry, looked up): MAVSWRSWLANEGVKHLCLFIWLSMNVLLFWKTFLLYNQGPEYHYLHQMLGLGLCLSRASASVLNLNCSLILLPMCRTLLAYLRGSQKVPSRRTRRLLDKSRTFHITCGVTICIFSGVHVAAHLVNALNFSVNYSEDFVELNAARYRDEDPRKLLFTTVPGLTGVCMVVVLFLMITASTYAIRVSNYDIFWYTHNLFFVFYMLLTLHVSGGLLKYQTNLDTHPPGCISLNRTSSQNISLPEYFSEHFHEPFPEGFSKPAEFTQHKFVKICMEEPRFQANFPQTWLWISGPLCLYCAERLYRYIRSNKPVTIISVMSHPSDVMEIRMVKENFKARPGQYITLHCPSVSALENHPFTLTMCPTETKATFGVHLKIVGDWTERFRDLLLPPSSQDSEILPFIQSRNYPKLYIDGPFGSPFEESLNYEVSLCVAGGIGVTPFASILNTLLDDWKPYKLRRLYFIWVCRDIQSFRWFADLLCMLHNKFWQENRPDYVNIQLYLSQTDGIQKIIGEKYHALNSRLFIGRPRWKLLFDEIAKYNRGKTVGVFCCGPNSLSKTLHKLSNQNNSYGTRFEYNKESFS
SMILES,z-score [1],composite z-score [2],z-score [3],z-score [4],z-score [5],z-score [6],z-score [7],z-score [8],z-score [9],z-score [10],z-score [11],z-score [12],z-score [13],z-score [14],z-score [15],z-score [16],z-score [17],z-score [18],z-score [19],z-score [20]
C=C(C)[C@@H]1CC=C(C(O)C2C=CC3C(=O)N(c4ccccc4)C(=O)C3N2Nc2ccc(C#N)cc2)CC1 (stereo not given in full),-2.24 (inactive),0.619,9.15 (active),3.26 (inactive),0.625 (inactive),2.49 (inactive),-0.66,-1.94 (inactive),-3.56 (inactive),-2.27,-0.391,-0.575,0.166,-0.331,0.0001,-2.47,-2.61 (inactive),-0.671,-0.641,-0.31 (inactive)
COc1ccc(C(O)C2C=CC3C(=O)N(c4ccccc4)C(=O)C3N2Nc2ccccc2F)cc1 (stereo not given),-1.19 (inactive),0.167,4.67 (inactive),1.33 (inactive),0.0183 (inactive),0.635 (inactive),-0.331,-1.34 (inactive),-3.63 (inactive),-1.7,-0.775,0.406,-0.596,-0.808,-2.08,-0.334,-0.149 (inactive),-0.288,-0.855,0.21 (inactive)
COCCOC(=O)N1C(=O)[C@@]2(c3cc(C#CCNC(N)=O)ccc31)[C@H](c1ccc(OCCO)cc1)N1[C@H](c3ccccc3)[C@H](c3ccccc3)OC(=O)[C@H]1[C@@H]2C(=O)NC[C@H](O)c1ccccc1,0.402 (inactive),0.119,1.65 (inactive),1.1 (inactive),0.624 (inactive),0.457 (inactive),-0.144,2.22 (inactive),1.06 (inactive),-0.137,-1.31,0.494,-0.542,-0.193,-0.158,-1.49,0.17 (inactive),0.235,-0.391,0.32 (inactive)
COCCOC(=O)N1C(=O)[C@@]2(c3cc(C#CC4(O)CCCCCC4)ccc31)[C@H](C(=O)N1CCN(c3ncccn3)CC1)[C@H]1C(=O)O[C@H](c3ccccc3)[C@H](c3ccccc3)N1[C@@H]2c1ccccc1OCCO,-0.53 (inactive),0.487,1.57 (inactive),0.276 (inactive),0.547 (inactive),0.384 (inactive),-0.21,1.82 (inactive),-0.726 (inactive),1.31,-0.118,0.481,-0.594,-0.483,-1.98,-0.151,0.909 (inactive),-0.288,-0.589,-0.0171 (inactive)
C=CCC(OC(C)=O)[C@@H]1[C@@H](N(Cc2cccc3ccccc23)C(=O)c2ccc(-c3ccccc3)cc2)c2cc(OCCCO)ccc2N1C(=O)c1ccc(-c2ccccc2)cc1 (stereo not given in full),-0.883 (inactive),-0.06,0.311 (inactive),-1.06 (inactive),-0.942 (inactive),-0.454 (inactive),-0.0997,0.582 (inactive),0.688 (inactive),0.296,0.512,0.842,0.515,-0.484,0.294,0.78,-1.97 (inactive),0.603,0.0821,0.654 (inactive)
CC(C)[Si]1(C(C)C)OCc2cc(-c3ccc(-c4ccc(Cl)c(Cl)c4)o3)nc(CCc3ccccc3)c21,0.785 (inactive),-0.239,1.58 (inactive),-0.0088 (inactive),-0.263 (inactive),-1.01 (inactive),0.353,0.69 (inactive),0.187 (inactive),-0.402,0.305,0.405,0.165,-3.2,-4.26,-2.07,0.945 (inactive),-0.838,-1.72,1.4 (inactive)
CN(C)CCCC[C@@H]1NC(=O)[C@@H]2C[C@H](C(=O)O)[C@H](c3cccc(OCCO)c3)N2C1=O,0.408 (inactive),-0.147,2.07 (inactive),0.2 (inactive),-0.725 (inactive),-0.0176 (inactive),-0.564,1.11 (inactive),0.306 (inactive),1.18,0.0184,0.13,0.201,0.238,0.312,1.05,-0.864 (inactive),-0.804,0.174,0.593 (inactive)
CC(C)C[C@@H]1NC(=O)[C@@H]2C[C@H](C(=O)NCCCCCC[N+](C)(C)C)[C@H](c3cccc(OCCO)c3)N2C1=O,-0.407 (inactive),0.22,6.26 (inactive),1.35 (inactive),-0.953 (inactive),0.376 (inactive),-0.797,2.3 (inactive),1.31 (inactive),2.51,-0.895,0.137,-1.16,-0.131,-0.585,-1.48,0.229 (inactive),0.108,0.0386,-0.483 (inactive)
